{
  "source": "PubChem BioAssay AID1159580",
  "about": "(chemical genetic matrix, 2015)",
  "assay": "chemical genetic growth profiling, strain panel (AID 1159580);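 also: tested at 20 µM; growth read once vehicle control cultures reached saturation at 30 °C; 1 = growth at the plate median or of vehicle wells; lower values mean less growth of the strain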",
  "settings": "growth OD",
  "key": {"[1]": {"settings": "S. cerevisiae deletion strains, locus YAL013W, strain DEP1, active compounds read low"}, "[2]": {"settings": "S. cerevisiae deletion strains, locus YBR229C, strain ROT2, active compounds read low"}, "[3]": {"settings": "S. cerevisiae deletion strains, locus YCL061C, strain MRC1, active compounds read low"}, "[4]": {"settings": "S. cerevisiae deletion strains, locus YDL101C, strain DUN1, active compounds read low"}, "[5]": {"settings": "S. cerevisiae deletion strains, locus YDR150W, strain NUM1, active compounds read low"}, "[6]": {"settings": "S. cerevisiae deletion strains, locus YEL061C, strain CIN8, active compounds read low"}, "[7]": {"settings": "S. cerevisiae deletion strains, locus YGR078C, strain PAC10, active compounds read low"}, "[8]": {"settings": "S. cerevisiae deletion strains, locus YHR030C, strain SLT2, active compounds read low"}, "[9]": {"settings": "S. cerevisiae deletion strains, locus YHR087W, strain rtc3, active compounds read low"}, "[10]": {"settings": "S. cerevisiae deletion strains, locus YJR043C, strain POL32, active compounds read low"}, "[11]": {"settings": "S. cerevisiae deletion strains, locus YJR075W, strain HOC1, active compounds read low"}, "[12]": {"settings": "S. cerevisiae deletion strains, locus YKL190W, strain CNB1, active compounds read low"}, "[13]": {"settings": "S. cerevisiae deletion strains, locus YLR039C, strain RIC1, active compounds read low"}, "[14]": {"settings": "S. cerevisiae deletion strains, locus YLR058C, strain SHM2 (second series), active compounds read low"}, "[15]": {"settings": "S. cerevisiae deletion strains, locus YLR085C, strain ARP6, active compounds read low"}, "[16]": {"settings": "S. cerevisiae deletion strains, locus YLR262C, strain YPT6, active compounds read low"}, "[17]": {"settings": "S. cerevisiae deletion strains, locus YML094W, strain GIM5, active compounds read low"}, "[18]": {"settings": "S. cerevisiae deletion strains, locus YMR219W, strain ESC1, active compounds read low"}, "[19]": {"settings": "S. cerevisiae deletion strains, locus YMR263W, strain SAP30, active compounds read low"}, "[20]": {"settings": "S. cerevisiae deletion strains, locus YNL153C, strain GIM3, active compounds read low"}, "[21]": {"settings": "S. cerevisiae deletion strains, locus YNL298W, strain CLA4 (second series), active compounds read low"}, "[22]": {"settings": "S. cerevisiae deletion strains, locus YNL322C, strain KRE1, active compounds read low"}, "[23]": {"settings": "S. cerevisiae deletion strains, locus YNR030W, strain Alg12, active compounds read low"}, "[24]": {"settings": "S. cerevisiae deletion strains, locus YPL055C, strain LGE1, active compounds read low"}, "[25]": {"settings": "S. cerevisiae deletion strains, locus YPL241C, strain CIN2, active compounds read low"}, "[26]": {"settings": "S. cerevisiae deletion strains, locus YPR135W, strain CTF4, active compounds read low"}, "[27]": {"settings": "S. cerevisiae strains, strain wild type, active compounds read low"}},
  "note": "Among all 5,500 compounds or so, about 2,000 (36%) were called active. Roughly 18% stayed inconclusive and do not appear here. This is one part of the list. A number with no mark means an inactive call. Rule as the data show it: active = normalized growth mostly below about 0.91 (no sharp cut-off); inconclusive = no clear call, values can overlap the other calls; inactive = mostly above about 0.92.",
  "data": [
    {"smiles": "CC(C)(C)c1cc(C(C)(C)C)n(-c2ccc(N=Cc3cc(Br)cc(Br)c3O)cc2)n1", "values": [
      {"measurement": "normalized growth", "setting": "[1]", "value": "0.157 (active)"},
      {"measurement": "normalized growth", "setting": "[2]", "value": "0.204 (active)"},
      {"measurement": "normalized growth", "setting": "[3]", "value": "0.194 (active)"},
      {"measurement": "normalized growth", "setting": "[4]", "value": "0.193 (active)"},
      {"measurement": "normalized growth", "setting": "[5]", "value": "0.355 (active)"},
      {"measurement": "normalized growth", "setting": "[6]", "value": "0.152 (active)"},
      {"measurement": "normalized growth", "setting": "[7]", "value": "0.0895 (active)"},
      {"measurement": "normalized growth", "setting": "[8]", "value": "0.103 (active)"},
      {"measurement": "normalized growth", "setting": "[9]", "value": "0.101 (active)"},
      {"measurement": "normalized growth", "setting": "[10]", "value": "0.357 (active)"},
      {"measurement": "normalized growth", "setting": "[11]", "value": "0.119 (active)"},
      {"measurement": "normalized growth", "setting": "[12]", "value": "0.187 (active)"},
      {"measurement": "normalized growth", "setting": "[13]", "value": "0.074 (active)"},
      {"measurement": "normalized growth", "setting": "[14]", "value": "0.318 (active)"},
      {"measurement": "normalized growth", "setting": "[15]", "value": "0.12 (active)"},
      {"measurement": "normalized growth", "setting": "[16]", "value": "0.0868 (active)"},
      {"measurement": "normalized growth", "setting": "[17]", "value": "0.209 (active)"},
      {"measurement": "normalized growth", "setting": "[18]", "value": "0.219 (active)"},
      {"measurement": "normalized growth", "setting": "[19]", "value": "0.163 (active)"},
      {"measurement": "normalized growth", "setting": "[20]", "value": "0.267 (active)"},
      {"measurement": "normalized growth", "setting": "[21]", "value": "0.174 (active)"},
      {"measurement": "normalized growth", "setting": "[22]", "value": "0.679 (active)"},
      {"measurement": "normalized growth", "setting": "[23]", "value": "0.468 (active)"},
      {"measurement": "normalized growth", "setting": "[24]", "value": "0.172 (active)"},
      {"measurement": "normalized growth", "setting": "[25]", "value": "0.64 (active)"},
      {"measurement": "normalized growth", "setting": "[26]", "value": "0.276 (active)"},
      {"measurement": "normalized growth", "setting": "[27]", "value": "0.141 (active)"}
    ]},
    {"smiles": "CC(C)(C)c1cc(C(C)(C)C)n(-c2ccc([N+](=O)[O-])cc2)n1", "values": [
      {"measurement": "normalized growth", "setting": "[1]", "value": 1.02},
      {"measurement": "normalized growth", "setting": "[2]", "value": 1.01},
      {"measurement": "normalized growth", "setting": "[3]", "value": 0.994},
      {"measurement": "normalized growth", "setting": "[4]", "value": 1.01},
      {"measurement": "normalized growth", "setting": "[5]", "value": 0.991},
      {"measurement": "normalized growth", "setting": "[6]", "value": 1.02},
      {"measurement": "normalized growth", "setting": "[7]", "value": 1.01},
      {"measurement": "normalized growth", "setting": "[8]", "value": 1.06},
      {"measurement": "normalized growth", "setting": "[9]", "value": 1.01},
      {"measurement": "normalized growth", "setting": "S. cerevisiae deletion strains, locus YJL187C, strain SWE1, active compounds read low", "value": 1},
      {"measurement": "normalized growth", "setting": "[10]", "value": 1.02},
      {"measurement": "normalized growth", "setting": "[11]", "value": 0.997},
      {"measurement": "normalized growth", "setting": "[12]", "value": 0.998},
      {"measurement": "normalized growth", "setting": "[13]", "value": 1.04},
      {"measurement": "normalized growth", "setting": "[14]", "value": 1.01},
      {"measurement": "normalized growth", "setting": "[15]", "value": 1.01},
      {"measurement": "normalized growth", "setting": "[16]", "value": 1.01},
      {"measurement": "normalized growth", "setting": "[17]", "value": 1.04},
      {"measurement": "normalized growth", "setting": "[18]", "value": 1},
      {"measurement": "normalized growth", "setting": "[19]", "value": 0.999},
      {"measurement": "normalized growth", "setting": "S. cerevisiae deletion strains, locus YMR307W, strain GAS1, active compounds read low", "value": 0.995},
      {"measurement": "normalized growth", "setting": "[20]", "value": 1},
      {"measurement": "normalized growth", "setting": "[21]", "value": 1.05},
      {"measurement": "normalized growth", "setting": "[22]", "value": 1},
      {"measurement": "normalized growth", "setting": "[23]", "value": 1.04},
      {"measurement": "normalized growth", "setting": "S. cerevisiae deletion strains, locus YOL006C, strain TOP1, active compounds read low", "value": 1.06},
      {"measurement": "normalized growth", "setting": "[24]", "value": 1.04},
      {"measurement": "normalized growth", "setting": "[25]", "value": 1.07},
      {"measurement": "normalized growth", "setting": "[26]", "value": 1.03},
      {"measurement": "normalized growth", "setting": "[27]", "value": 1.01}
    ]}
  ]
}
